aSyn 5UTR act – Activators via SNCA 5'UTR binding, MLPCN; alpha-synuclein 5'UTR reporter, activators screen; activity score, % (tested at 7.5 µM), hits read low; 7.1% of 300,000 active; in the data active = activity score below about -60%
The depositor's hits bear a star. These entries were drawn from the full list.

SMILES	aSyn 5UTR act
CN1CCN(c2ccc([N+](=O)[O-])c3no[n+]([O-])c23)CC1	98
C=C(C=O)C[C@@H]1C[C@H](O)C2OC3C[C@]4(C)OC5/C=C\CC6OC7C(CC=CCC6OC5CCCC4OC3CC2O1)OC1CC2OC3CC(=O)OC3C[C@@H](C)C[C@@]2(C)OC1C[C@@H]7C (some centres not stated)	113
CC(C)(C)c1ccc(CSc2cnn(C(C)(C)C)c(=O)c2Cl)cc1	101
COc1ccc(-[n+]2c(-c3ccccc3)cc(-c3ccccc3)cc2-c2ccccc2)cc1	81
O=C1NC(=O)C(C(CC(=O)c2ccccc2)c2ccccc2)C(=O)N1 (configuration not stated)	-65*
N#Cc1cc2c(nc1SCC(=O)Nc1cc(Cl)ccc1Cl)C1CCN2CC1	-140*
COc1ccc2nc(NC3=NCCN3)sc2c1	-209*
CC(Cc1ccccc1)N1Cc2ccccc2C1 (configuration not stated)	-65*
O=C(c1cc(-c2ccccc2)on1)N1CCC2(CC1)OCCO2	-113*
NC(N)=N/N=C/c1ccc(N(c2ccccc2)c2ccccc2)cc1	138
C[C@@]1(CO)[C@H](O)CC[C@@]2(C)[C@H]1CC[C@H]1C[C@@H]3C[C@@]12CC[C@]3(O)CO	73
O=[N+]([O-])c1ccccc1-c1cc(-c2ccccc2)cc(-c2ccccc2)[n+]1Cc1ccccc1Cl	64
C=C1C[C@@H]2[C@H](CC[C@]3(C)C(=O)CC[C@@H]23)[C@@]2(C)C=CC(=O)C=C12	-141*
C[C@H]1CCC[C@@H](O)CCC/C=C/c2cc(O)cc(O)c2C(=O)O1	-170*
Cc1cc(N2CCOCC2)nc2ccc(NC(=O)CCC(=O)N3CCC4(CC3)OCCO4)cc12	-88*
CN(C)C(=O)Oc1ccc2c(c1)O/C(=C\c1cccc(Cl)c1)C2=O	-72*
CCC(C)c1ccc(N2C(=O)NC(=O)/C(=C/c3cccn3CCOc3ccc(C)cc3)C2=O)cc1 (configuration not stated)	-65*
CCn1c(C)c(C(=O)Nc2ccc(OC)cc2)c2cc(OC)ccc21	-86*
C[C@H]1CCC/C=C/C2C[C@H](O)CC2[C@H](O)/C=C/C(=O)O1 (some centres not stated)	100
Cc1ccc2cc3cc(C(=O)N4CCC5(CC4)OCCO5)oc3nc2c1	-69*
COc1ccc(-c2nc3ccccc3c(=O)o2)cc1	-65*
C[C@@H]1O[C@@H](O[C@H]2C[C@@H](O)[C@]3(CO)[C@H]4[C@H](O)C[C@]5(C)[C@@H](C6COC(=O)C6)CC[C@]5(O)[C@@H]4CC[C@]3(O)C2)[C@H](O)[C@H](O)[C@H]1O (some centres not stated)	115
CCCCCn1c(=O)c(C(=O)NCc2ccncc2)c(O)c2ccccc21	65
CCC(=O)c1ccc(OC(=O)N(C)c2ccccc2)cc1	-118*
O=C1NC(=O)C(CCc2ccncc2)(Cc2cccc(Cl)c2Cl)C(=O)N1c1ccc(Br)cc1 (configuration not stated)	58
SMILES	aSyn 5UTR act
Cc1ccc(N2C(=O)NC(=O)/C(=C\C=C\c3ccco3)C2=O)cc1	-92*
O=C(C1CC(c2ccc(F)cc2)=NO1)N1CCC2(CC1)OCCO2 (configuration not stated)	-127*
O=C(Nc1cccc(Cl)c1)OC1CN2CCC1CC2 (configuration not stated)	-64*
CC1Oc2cc3c(-c4c(O)cc(O)c5c(O)c6c(cc45)OC(C)C(C)C6=O)c(O)cc(O)c3c(O)c2C(=O)C1C (configuration not stated)	87
Cn1c(O)c(Cc2ccc(OCc3ccccc3)cc2)c(=O)n(C)c1=O	-140*
CCN(CC)c1ccc(C=C2C(=O)N(C)C(=S)N(C)C2=O)o1	-86*
O=C(/C=C/c1ccccc1)c1c(O)n(CCc2ccccc2)c(=O)[nH]c1=O	-83*
CN(C(=O)Oc1ccc(C(C)(C)C)cc1)c1ccccc1	-106*
CCOC(=O)c1cc2c(cn1)[nH]c1ccccc12	-142*
O=c1[nH]c(=S)n(C2CC2)c(O)c1C=Nc1ccc2c(c1)OCO2	-141*
CCN(CC)c1ccc(/C=C2\C(=O)NC(=S)N(C)C2=O)o1	-115*
CN1CCN(c2ccc3c(c2)S(=O)(=O)c2ccccc2C3=O)CC1	-112*
CN(C)c1ccc(/C=C/[N+](=O)[O-])cc1	-74*
CC1CCC/C=C/C2CC(O)CC2C(O)/C=C/C(=O)O1 (configuration not stated)	133
O=C(c1ccccc1)c1ccc(N=Nc2c(O)[nH]c(=O)[nH]c2=O)cc1	-74*
Cc1ccc(N2C(=O)NC(=O)/C(=C/C=C/c3ccco3)C2=O)cc1	-76*
CCc1ccc(N2C(=O)NC(=O)/C(=C/c3cccn3CCOc3ccc(C(C)CC)cc3)C2=O)cc1 (configuration not stated)	-82*
Cc1cc(C(=O)N=Nc2c(O)n(C)c3ccccc23)c(C)o1	-180*
O=C1NC(=O)N(Cc2ccc(F)cc2)C(=O)/C1=C\C=C\c1ccco1	-270*
CCN1C(=O)C(=Cc2ccc(C)s2)C(=O)N(CC)C1=S	-158*
COc1ccc(O)c2c(=O)c3c(OC)cc4c(c3oc12)C1C=COC1O4 (configuration not stated)	94
c1ccc(-c2nc(N3CCOCC3)s[n+]2-c2ccccc2)cc1	-75*
C[C@]12CC[C@H]3C(CCC4(O)CC(O)CC[C@]34C=O)C1=CC[C@H]2c1ccc(=O)oc1 (some centres not stated)	82
C/C=C(\C)C(=O)N[C@@H](c1ccccc1)[C@@H](O)C(=O)O[C@H]1C[C@@]2(O)[C@@H](OC(=O)c3ccccc3)C3[C@](C)(C(=O)[C@H](OC(C)=O)C(=C1C)C2(C)C)[C@H](O)C[C@H]1OC[C@@]31OC(C)=O (some centres not stated)	110
Cn1c(O)c(C(=N)COc2ccccc2)c(=O)n(C)c1=O	-67*
SMILES	aSyn 5UTR act
CC(=O)Nc1ccccc1C(=O)OCc1cccc(F)c1	-85*
Cc1cc(NC(=O)CCl)nn1C	-94*
CC1CCC(C(C)C)C(OC(=O)Cn2c(COc3ccccc3)[n+](C)c3ccccc32)C1 (configuration not stated)	66
CCC(C)C(=O)N[C@@H](c1ccccc1)[C@@H](O)C(=O)O[C@H]1C[C@@]2(O)[C@@H](OC(=O)c3ccccc3)C3[C@](C)(C(=O)[C@H](OC(C)=O)C(=C1C)C2(C)C)[C@@H](O)C[C@H]1OC[C@@]31OC(C)=O (some centres not stated)	103
O=C1NC(=O)N(c2ccccc2)C(=O)/C1=C\C=C\c1ccccc1	-119*
CN1C(=O)C(Cc2ccc(OCc3ccccc3)cc2)C(=O)N(C)C1=O	-105*
COc1ccc(C[C@H]2NC[C@H](O)[C@H]2OC(C)=O)cc1	112
CCOC(=O)c1c(N)n(CCCOC(=O)c2ccco2)c2nc3ccccc3nc12	114
COc1ccc(C2NCc3ccc4c(c3-n3cccc32)OCO4)cc1O (configuration not stated)	61
CCC(=NC(C)c1ccccc1)c1c(O)[nH]c(=O)[nH]c1=O (configuration not stated)	57
C[C@@H]1O[C@@H](O[C@H]2C[C@@H](O)[C@]3(CO)[C@H]4[C@H](O)C[C@]5(C)[C@@H](C6=CC(=O)OC6)CC[C@]5(O)[C@@H]4CC[C@]3(O)C2)[C@H](O)[C@H](O)[C@H]1O	114
C/C(=N\N1CCCCC1)c1c(O)[nH]c(=O)[nH]c1=O	58
CC(=O)O[C@@]12CO[C@@H]1C[C@H](O)[C@@]1(C)C(=O)[C@H](O)C3=C(C)[C@@H](OC(=O)[C@H](O)[C@@H](NC(=O)c4ccccc4)c4ccccc4)C[C@@](O)([C@@H](OC(=O)c4ccccc4)C12)C3(C)C (some centres not stated)	114
